# Measured values taken from ChEMBL document CHEMBL4513216, “Probing the Open Global Health Chemical Diversity Library for Multistage-Active Starting Points for Next-Generation Antimalarials” (ACS Infect Dis, 2020).
# About 8,600 (12%) of roughly 69,000 compounds showed an effect of 50% or more. What follows is part of a selection rich in strong results, with near analogues and random picks from the rest.
# Tested on: Plasmodium berghei
# Assay: Screen against P. berghei liver stage (PbLuc), transformed with Luciferase, at 10uM
# Format: functional, HepG2
# Conditions: tested at 10 uM
row,SMILES,INHIBITION [%]
1,N#Cc1ccc(C2CC(=O)Nc3c2cnn3C2CCCC2)cc1 (stereo not given),-11.1
2,CN(C)c1nccc(C2CN(C(=O)CO)C2)n1,1.5
3,Cc1nc(CCN)cc(N2CCC(O)(c3ccc(Cl)cc3)CC2)n1,80.8
4,COc1cc(C)c(NC(=O)CCn2cccc2)cc1OC,-23.2
5,Cc1nc(CN2CCCC(N(C)Cc3nccn3C)C2)no1 (stereo not given),13.3
6,COc1cc(C(=O)N2CCO[C@H]3[C@H](OCC4CC4)CC[C@@H]32)ccc1F,30.5
7,CC(=O)N1CCN(C(=O)CCn2c(C)nc3ccccc3c2=O)CC1,8.665
8,NC(=O)CN1CCC(NC(=O)COCCOc2ccccc2)CC1,31.6
9,CN1CCN(C(=O)NCCc2ccc(F)cc2)[C@H]2CS(=O)(=O)C[C@H]21,52.2
10,COCCCN1Cc2cccc(NC(=O)c3ccccc3C)c2C1,40.6
11,COCC(=O)N1CCCC(c2nc(N(C)C)ncc2-c2ccccc2)C1 (stereo not given),42.5
12,COc1ccsc1C(=O)Nc1cc(CN2CCOCC2)ccc1C,-29.4
13,Cc1nc(N2CCC(C(O)c3nccn3C)CC2)c2c(C)noc2n1 (stereo not given),52.2
14,CN1C(=O)c2ccc(C(=O)N(Cc3cnn(C)c3)C3CC3)cc2C1=O,23.8
15,CCOCCOC(C)C(=O)Nc1ccnn1-c1ccccc1C (stereo not given),39.7
16,Cc1nc(C)n(CC2CCCN(CCOc3ccc(F)cc3)C2)n1 (stereo not given),4.52
17,COCC1CN(Cc2ccc(F)cc2)Cc2nnn(CC3CC3)c21 (stereo not given),-9.54
18,CCOc1ccc(Cl)c(C(=O)N2CCCN(CC(N)=O)CC2)n1,47
19,CCN1CCOC(CNCc2ccccc2OCC(=O)N(C)C)C1 (stereo not given),12.8
20,CS(=O)(=O)c1ccc(CNC(=O)Nc2cn[nH]c2)cc1,-21.7
21,CC(=O)N1CCCN(C(=O)NCC2(c3cccs3)CCCC2)CC1,23.9
22,Cc1nccc(C2CCCCN2Cc2cccc(F)c2)n1 (stereo not given),43.6
23,c1cc2c(cc1CN1CCCC3(CCOC3)C1)OCO2 (stereo not given),25.4
24,CCOC(=O)Cn1c(=O)nc(N)c2c(-c3ccc(OC)cc3)csc21,18.3
25,COCCN1CCN(CC2CCCCO2)CC1 (stereo not given),51.7
26,Cc1cc(F)ccc1C(=O)N1CCN(C)C2(CCC(=O)N(C)CC2)C1 (stereo not given),25.8
27,CC1CCc2nn(CCNC(=O)c3ccco3)c(=O)cc2C1 (stereo not given),-16.9
28,O=C1NCCCCC1SCc1coc(-c2ccccc2)n1 (stereo not given),35.5

row,SMILES,INHIBITION [%]
1,CCC(CC)n1nc(C)cc1NC(=O)C1CCCO1 (stereo not given),-56.4
2,c1cnnc(N2CCCC(NCc3cccc4c3OCCCO4)C2)c1 (stereo not given),11.9
3,c1ccc(CCNc2cccc(C3CCCNC3)n2)cc1 (stereo not given),34
4,COc1ccc(CNCCc2cc(F)cc3c2OCOC3)c(OC)c1,30
5,CC(C)(C)C(=O)N1CCC(c2nc(O)cc(-c3ccncc3)n2)CC1,11.1
6,CC(C)(C)c1noc(CCC(=O)N2CCN(Cc3ccco3)CC2)n1,19.9
7,CCOCC1CN(C(=O)C2=CCCC2)Cc2cnn(CC)c21 (stereo not given),42.6
8,CN(Cc1nccn1C)C1CCCN(Cc2noc(C3CC3)n2)C1 (stereo not given),-25.8
9,CCN(Cc1ccccc1)C(=O)CN1CCOC(Cn2cncn2)C1 (stereo not given),-122
10,CC(C)n1cc(CN2CCCN(C(=O)c3cccn3C)CC2)cn1,34.6
11,CCCc1cc(=O)n(CC(=O)NC(C)C)c(-n2nc(C)cc2C)n1,29.3
12,CCC(O)(CNCc1ncc[nH]1)c1ccc(Br)cc1 (stereo not given),15.5
13,CC(C(=O)N1CCN(c2ccc(F)cc2)CC1)n1cc(Br)cn1 (stereo not given),6.83
14,Cc1ccc(C(=O)N(Cc2ccc(F)cc2)C2CC2)c(=O)[nH]1,-37.8
15,CCc1nc(C2CCCN2Cc2nc3ccccc3o2)no1 (stereo not given),20.2
16,CN(CC(=O)N1CCC(Oc2ccc(C(F)(F)F)cn2)CC1)S(C)(=O)=O,-20.5
17,O=C1CC(c2ccsc2)c2sc(C(=O)O)c(-c3ccc(F)cc3)c2N1 (stereo not given),-8
18,Cc1cc(C)cc(-n2ncc3c2CCCC3N)c1 (stereo not given),37.9
19,Cc1ccc(OCCC(=O)NC(C)c2ccncc2)cc1 (stereo not given),41.6
20,COC(C)(C)CNC(=O)N1CCCC1c1c(C)n[nH]c1C (stereo not given),82.2
21,CCC(O)Cn1cc(C2=CCN(Cc3cc(O)nc(C)n3)CC2)cn1 (stereo not given),52
22,COc1ccc(CN(C)[C@@H]2COC[C@H]2c2ccc(F)cc2)c(OC)c1,59.9
23,CNC(=O)[C@@H]1C[C@@H](N)CN1C(=O)CCSCc1ccccc1,-15.1
24,Cc1ccccc1CN1CCCC1c1cccc(Nc2nccs2)n1 (stereo not given),71.8
25,CC(NC(=O)NC1CCN(Cc2ccccn2)CC1)c1ccco1 (stereo not given),36.8
26,CS(=O)(=O)c1ccc(C(=O)N2CCCC(n3cccn3)C2)cc1 (stereo not given),18.8
27,CC(c1ccon1)N(C)C(=O)C1CCN(C(=O)C2CCC2)CC1 (stereo not given),57.5
